The text below walks through data of the antibiotic and cytotoxicity screens of Wong et al. (2023).

Screen size: about 39,000 compounds; about 1,500 (3.8%) were called active. For the sample, actives were picked, then their nearest neighbours and some compounds at random.

In this assay the test system is HSkMC (human skeletal muscle cells). In words: cytotoxicity call (relative viability < 0.9). Particulars: 10 µM.
In the case of `C[C@H]1CN([C@@H](C)CO)C(=O)Cc2cc(NS(=O)(=O)c3ccc(Cl)cc3)ccc2O[C@@H]1CN(C)Cc1ccc(C(F)(F)F)cc1`, the cytotoxicity call was “active”.

For `CC(C)NC(=O)N(C)C[C@@H]1Oc2ccc(NC(=O)Cc3ccccc3)cc2C(=O)N([C@@H](C)CO)C[C@@H]1C`, the cytotoxicity call was “inactive”.

Consider `C[C@H]1O[C@@H](OC[C@H]2O[C@@H](O[C@H]3CC[C@]4(C)[C@H]5CCC6=C(CC[C@@]7(C(=O)O[C@@H]8O[C@H](CO)[C@@H](O)[C@H](O)[C@H]8O[C@@H]8O[C@H](CO)[C@@H](O)[C@H](O)[C@H]8O)CCC(C)(C)C[C@@H]67)[C@]5(C)CC[C@H]4C3(C)C)[C@H](O)[C@@H](O)[C@@H]2O)[C@H](O)[C@@H](O)[C@@H]1O`, for which the cytotoxicity call was “inactive”.

Turning to `CCCCCN1CC=C[C@@]23O[C@@H]4C=CCOC(=O)[C@@H]4[C@H]2C(=O)N([C@@H](C)CO)[C@@H]3C1=O`, the cytotoxicity call is “inactive”.

Consider `CN1C(=O)c2cc(NC(=O)c3cccs3)ccc2OC[C@H]2O[C@@H](CC(=O)NCC(F)(F)F)CC[C@H]21`, for which the cytotoxicity call was “inactive”.

With `Cc1ccc(S(=O)(=O)C[C@H](C)N2CCOCC2)c(S(=O)(=O)C[C@@H](C)N2CCOCC2)c1`, the cytotoxicity call is “inactive”.

For the compound `NC(=O)CCN1C(=O)c2ccccc2C1=O`, the cytotoxicity call was “inactive”.

On to `O=C(C[C@@H]1C=C[C@H](NC(=O)CN2CCOCC2)[C@@H](CO)O1)NC1CCCCC1`, for which the cytotoxicity call is “inactive”.

For `Cc1ccc(S(=O)(=O)Nc2ccc3c(c2)C(=O)N([C@H](C)CO)C[C@@H](C)[C@@H](CN(C)S(C)(=O)=O)O3)cc1`, the cytotoxicity call was “inactive”.

For the compound `C[C@@H]1O[C@@H](O[C@H]2[C@H](O[C@H]3[C@H](O)[C@@H](O[C@@H]4O[C@H](CO)[C@@H](O)[C@H](O)[C@H]4O)[C@H](O[C@H]4CC[C@]5(C)[C@H]6CC[C@]78OC[C@@]9(CCC(C)(C)C[C@@H]97)[C@H](O)C[C@@]8(C)[C@]6(C)CC[C@H]5C4(C)C)O[C@@H]3C(=O)O)O[C@H](CO)[C@H](O)[C@@H]2O)[C@H](O)[C@H](O)[C@H]1O`, the cytotoxicity call is “active”.

On to `O=C(C[C@@H]1CC[C@H]2NC[C@H](O)COC[C@@H]2O1)NCCN1CCCC1`, for which the cytotoxicity call is “inactive”.

Regarding `C[C@H]1CN([C@@H](C)CO)C(=O)Cc2cc(NC(=O)Nc3ccc(C(F)(F)F)cc3)ccc2O[C@@H]1CN(C)Cc1ccc2c(c1)OCO2`, the cytotoxicity call is “inactive”.

`O=C(CN1CCOCC1)NCC[C@@H]1CC[C@H](NC(=O)c2ccc3c(c2)OCO3)[C@@H](CO)O1`: the cytotoxicity call is “inactive”.

For the compound `C[C@@H]1CN([C@H](C)CO)C(=O)c2cc(NC(=O)Nc3ccc(C(F)(F)F)cc3)ccc2O[C@@H](C)CCCCO[C@H]1CN(C)S(=O)(=O)c1ccc(F)cc1`, the cytotoxicity call was “inactive”.

Turning to `CC1=C(C)C(=O)C(CCCCCCCCCC[P+](c2ccccc2)(c2ccccc2)c2ccccc2)=CC1=O`, the cytotoxicity call was “active”.

Regarding `CN1CCN(C(=O)C[C@H]2CC[C@@H]3[C@H](COC[C@@H](O)CN3S(=O)(=O)c3cccc(F)c3)O2)CC1`, the cytotoxicity call is “inactive”.

With `C[C@@H]1CN([C@@H](C)CO)C(=O)Cc2cc(NS(=O)(=O)c3cn(C)cn3)ccc2O[C@H]1CN(C)C`, the cytotoxicity call is “inactive”.

Take `Nc1c2c(nc3ccccc13)CCCC2`: the cytotoxicity call is “inactive”.

Turning to `CCCCCCCCCC[C@@H](O)[C@H]1C=C[C@@H]2C(=O)N(c3ccccc3)C(=O)[C@@H]2N1Nc1ccc([N+](=O)[O-])cc1`, the cytotoxicity call is “active”.

In the case of `CCCNC(=O)N1C[C@@H](O)COC[C@@H]2O[C@@H](CC(=O)N3CCOCC3)CC[C@H]21`, the cytotoxicity call is “inactive”.

Regarding `C[C@H]1CN([C@@H](C)CO)C(=O)c2cc(NC(=O)NC3CCCCC3)ccc2O[C@H]1CN(C)S(=O)(=O)c1cn(C)cn1`, the cytotoxicity call was “inactive”.

For the compound `C[C@@H]1CCCCO[C@H](CN(C)C(=O)Nc2ccc(F)cc2)[C@H](C)CN([C@@H](C)CO)C(=O)c2cc(NC(=O)CCCN(C)C)ccc2O1`, the cytotoxicity call was “inactive”.

On to `CC1CCC2(OC1)OC1CC3C4CCC5CC(O)CCC5(C)C4CCC3(C)C1C2C` (stereo unspecified), for which the cytotoxicity call was “inactive”.

For the compound `Cc1noc(C)c1S(=O)(=O)Nc1ccc2c(c1)C(=O)N([C@H](C)CO)C[C@H](C)[C@H](CN(C)S(C)(=O)=O)OCCCC[C@H](C)O2`, the cytotoxicity call is “inactive”.

For the compound `Cc1ccc(S(=O)(=O)N(C)C[C@@H]2OCCCC[C@@H](C)Oc3ccc(NC(=O)CCC(F)(F)F)cc3C(=O)N([C@@H](C)CO)C[C@H]2C)cc1`, the cytotoxicity call was “inactive”.

As to `C[C@@H]1CC[C@@]2(OC1)O[C@H]1C[C@H]3[C@H]4C[C@@H](O)[C@H]5C[C@@H](O[C@@H]6O[C@H](CO)[C@H](O[C@@H]7O[C@H](CO)[C@@H](O)[C@H](O[C@@H]8OC[C@@H](O)[C@H](O)[C@H]8O)[C@H]7O[C@@H]7O[C@H](CO)[C@@H](O)[C@H](O)[C@H]7O)[C@H](O)[C@H]6O)[C@H](O)C[C@]5(C)[C@@H]4CC[C@]3(C)[C@H]1[C@@H]2C`, the cytotoxicity call was “inactive”.

Consider `C#CC1(OC(C)=O)CCC2C3CCC4=CC(OC(C)=O)CCC4C3CCC21C` (stereo unspecified), for which the cytotoxicity call is “inactive”.

`CCS(=O)(=O)Nc1ccc2c(c1)CC(=O)N2`: the cytotoxicity call was “inactive”.

In the case of `C[C@H]1CN([C@@H](C)CO)C(=O)Cc2cc(NC(=O)Nc3cccc4ccccc34)ccc2O[C@@H]1CN(C)Cc1ccc(C(=O)O)cc1`, the cytotoxicity call was “inactive”.

In the case of `CON=C1CC2(CC3CC(CC=C(C)CC(C)C=CC=C4COC5C(O)C(C)=CC(C(=O)O3)C45O)O2)OC(C(C)=CC(C)C)C1C` (stereo unspecified), the cytotoxicity call was “active”.

With `COCC(=O)N1C[C@@H](C)[C@H](OC)CN(C)C(=O)c2ccc(NC(=O)c3ccc(F)cc3)cc2OC[C@@H]1C`, the cytotoxicity call is “inactive”.

With `NCC[C@H]1CC[C@@H](NC(=O)C2CC2)[C@@H](CO)O1`, the cytotoxicity call is “inactive”.

For `COC1=C2C[C@@H](C)C[C@H](OC)[C@H](O)[C@@H](C)/C=C(\C)[C@H](OC(N)=O)[C@@H](OC)/C=C/C=C(\C)C(=O)NC(=CC1=O)C2=O`, the cytotoxicity call was “active”.

Turning to `C[C@@H]1CN([C@H](C)CO)S(=O)(=O)c2ccc(C#CC3CCCC3)cc2O[C@H]1CN(C)C(=O)Cc1ccncc1`, the cytotoxicity call was “inactive”.

Take `C[C@@H]1CCCCO[C@H](CN(C)CC2CCCCC2)[C@H](C)CN([C@H](C)CO)C(=O)c2cc(NC(=O)Nc3cccc4ccccc34)ccc2O1`: the cytotoxicity call is “active”.

Turning to `CC(=O)O[C@H]1CC(C)(C)C[C@H]2[C@]13CO[C@@]21CC[C@H]2[C@@]4(C)CC[C@H](O[C@@H]5OC[C@H](O[C@@H]6O[C@H](CO)[C@@H](O)[C@H](O)[C@H]6O[C@@H]6OC[C@@H](O[C@@H]7O[C@H](CO)[C@@H](O)[C@H](O)[C@H]7O)[C@H](O)[C@H]6O)[C@H](O)[C@H]5O[C@@H]5O[C@H](CO)[C@@H](O)[C@H](O)[C@H]5O)[C@@](C)(CO)[C@@H]4CC[C@@]2(C)[C@]1(C)C[C@H]3O`, the cytotoxicity call was “active”.
